From the supplement of paper PMC10646978
± gives the standard deviation.

Tests used:
Details in all cases: modulator concentration 10 µM
[1] = system: RAW-Dual (murine macrophage reporter line); assay: NF-kB reporter (SEAP) activity fold change vs agonist alone; higher = enhanced NF-kB activity
How it was run: (§1)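 RAW-Dual murine macrophage reporter cells were seeded at 50 000 per well in 384-well plates and pre-incubated 1 hour at 37 °C with compound pin-transferred to 10 μM final. After 1 hour, a PRR agonist was added and cells incubated overnight. Supernatant NF-κB (SEAP, QUANTI-Blue, 620 nm absorbance) and IRF (Lucia luciferase, QUANTI-Luc, luminescence) signals were divided by the mean agonist-only control on the same plate to give fold change. Two replicate plates were averaged, with errors by propagation.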

[2] = system: RAW-Dual (murine macrophage reporter line); assay: IRF reporter (Lucia luciferase) activity fold change vs agonist alone; higher = enhanced IRF activity
How it was run: as §1

[3] = system: RAW-Dual (murine macrophage reporter line); assay: viability score (confluency relative to resting cells, overnight) (fraction); higher = more viable, active = viable (0.7 or more)
How it was run: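 Confluency was the readout: RAW-Dual macrophages were imaged with IncuCyte after an overnight exposure to compound at 10 μM final. IncuCyte software produced two masks over all imaged wells. The viability score expresses confluency against resting cells, and both masks had to exceed 70% of resting cells for a compound to meet the cutoff.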

[4] = agonist: CpG ODN 1826 0.5 ug/mL

Compound	NF-kB reporter [1, 4]	NF-kB reporter ([1]; agonist: LPS 0.1 ug/mL)	NF-kB reporter ([1]; agonist: MPLA […])	IRF reporter ([2]; agonist: 3'3'-cGAMP 10 ug/mL)	IRF reporter ([2]; agonist: LPS 0.1 ug/mL)	IRF reporter ([2]; agonist: MPLA […])	viability score [3]
CCC(O)=C(C#N)c1nc2ccccc2n1C	1.12 ± 0.12	0.938 ± 0.061	1.18 ± 0.064	0.792 ± 0.033	1.02 ± 0.07	1.37 ± 0.15	0.995 (active)
Cc1n[nH]c(C)c1CCC(=O)NC1CCC(F)(F)CC1	0.921 ± 0.068	1.04 ± 0.12	0.879 ± 0.048	0.955 ± 0.062	1.18 ± 0.094	1.03 ± 0.28	1.02 (active)
CN(C)c1ncc(NC(=O)c2ccc(Oc3ncccn3)cc2)c(N(C)C)n1	0.856 ± 0.086	0.953 ± 0.075	0.849 ± 0.065	0.991 ± 0.053	1.2 ± 0.083	1.08 ± 0.14	0.985 (active)
COc1ccc(C(=O)Nc2cc(C)nc3c(C)cc(C)cc23)cc1OC	0.763 ± 0.18	0.948 ± 0.054	0.838 ± 0.055	0.501 ± 0.038	0.767 ± 0.15	0.746 ± 0.07	0.589 (inactive)
COc1ccc(-c2cc(=O)c3c(O)cc(O)cc3o2)cc1O	1.38 ± 0.11	1.15 ± 0.056	1.3 ± 0.04	0.641 ± 0.036	0.426 ± 0.076	0.356 ± 0.063	0.985 (active)
CC(NC(=O)C(=O)Nc1ccc(F)cc1)c1ccccc1 (stereo not drawn)	0.972 ± 0.074	0.984 ± 0.18	0.939 ± 0.097	0.987 ± 0.069	1.22 ± 0.21	1.28 ± 0.2	0.994 (active)
Nc1nc(Cl)nc2c1ncn2[C@H]1C[C@H](O)[C@@H](CO)O1	1.91 ± 0.4	1.39 ± 0.11	1.65 ± 0.12	0.723 ± 0.055	1.09 ± 0.096	1.08 ± 0.22	0.244 (inactive)
Cc1cc2c(cc1S(N)(=O)=O)S(=O)(=O)CCC2	1.02 ± 0.094	1.03 ± 0.085	0.997 ± 0.022	1 ± 0.11	0.95 ± 0.044	0.891 ± 0.14	1 (active)
Cn1cc(CC(=O)NC2CCN(c3cc(C(F)(F)F)ncn3)CC2)c2ccccc21	1.45 ± 0.082	1.24 ± 0.1	1.13 ± 0.23	0.77 ± 0.039	1.24 ± 0.075	1.39 ± 0.1	0.929 (active)
COc1ccc(Nc2nc(Nc3ccc4ncccc4c3)nc(N3CCOCC3)n2)cc1	0.279 ± 0.013	1.36 ± 0.11	2.85 ± 0.15	0.34 ± 0.015	1.61 ± 0.24	2.74 ± 0.57	0.904 (active)
Br.Fc1ccc(-c2csc(Nc3ccc4c(c3)OCO4)n2)cc1	0.871 ± 0.076	0.946 ± 0.066	1.02 ± 0.038	0.315 ± 0.022	1.03 ± 0.076	1.29 ± 0.12	0.999 (active)
COCCCNC(=O)CSc1ccc(Cl)cc1	1.07 ± 0.17	0.974 ± 0.11	0.952 ± 0.13	0.889 ± 0.063	1.12 ± 0.28	1.1 ± 0.13	1 (active)
CCN(CC)CCNC(=O)c1cc(S(C)(=O)=O)ccc1OC.Cl	1.02 ± 0.13	1.16 ± 0.078	0.975 ± 0.021	0.94 ± 0.056	0.989 ± 0.11	1 ± 0.13	0.998 (active)
CC(=O)c1ccc(NC(=O)c2ccccc2C(=O)O)cc1	1.27 ± 0.12	1.14 ± 0.1	1.08 ± 0.12	0.903 ± 0.11	1.14 ± 0.13	1.31 ± 0.29	1 (active)
